Records with an inconclusive call do not appear. Calls of active or inactive are those of the source. Calls come from the whole dose curve; as a rule, active = well fitted inhibition curve with a large enough effect; inconclusive = small, poorly fitted or top-dose-only effect; inactive = no such curve, though single readings can be large or run the other way.
experiment: qHTS Assay for Lipid Storage Modulators: COS7 Assay against Probe and Analogs; details: COS7 lipid droplet area, BODIPY imaging, 18 h; cells loaded with 400 µM oleic acid
In short: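 COS7 cells treated 17-18 h with compound in 5% FBS medium, 0.2% DMSO and 400 microM oleic acid. Fixed cells stained with BODIPY 493/503 and Hoechst; lipid droplets counted from microscope images by visual review and image segmentation.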

Max response, inactive:
O=C(CCCCCCC(=O)Nc1ccccc1)NO -18.2%
O=C(NC1CCCc2c1cnn2-c1ccc(F)cc1F)c1cnon1 (stereo not drawn) 13.2%
O=C(Cc1ccccc1)NC1CCCc2c1cnn2-c1ccc(F)cc1F (stereo not drawn) 1.55%
O=C(NC1CCCc2c1cnn2-c1ccc(F)cc1F)c1cccs1 (stereo not drawn) -60.6%
CC(C)(C)OC(=O)NCCOCCOCCOCCn1ncc2c1CCCC2NC(=O)c1ccccn1 (stereo not drawn) 0.489%
Cc1cccc(-c2ccc3ncnc(NCc4cccc(F)c4)c3c2)c1 -9.55%
O=C(NC1CCCc2c1cnn2-c1ccc(F)cc1F)C1CCCCC1 (stereo not drawn) 3.71%
CCOc1ccc(CCNC(=O)C2(c3ccccc3)CC2)cc1OCC 2.24%
CCOc1ccc(CCNC(=O)c2ccc(N3N=C(C)CC3=O)cc2)cc1OCC 0.211%
O=C(NC1CCCc2c1cnn2-c1ccc(F)cc1F)c1cccc(=O)[nH]1 (stereo not drawn) 14.9%
CCN(CC)C(=O)C1CCN(C(=O)C(C)(C)NC(=O)Nc2ccccc2Cl)CC1 -9.22%
CCOc1ccc(CCNC(=O)C2CCCCC2)cc1OCC -8.52%
CCOc1ccc(CCNC(=O)c2ccc3ccccc3n2)cc1OCC -25%
O=C(O)CCc1ccc(NCc2cccc(Oc3ccccc3)c2)cc1 -0.35%
CN(C)CC(=O)NC1CCCc2c1cnn2-c1ccc(F)cc1F (stereo not drawn) 19.8%
Cc1cc2c(cc1C1(c3ccc(C(=O)O)cc3)CC1)C(C)(C)CCC2(C)C -1.19%
CCOC(=O)C1CCN(C(=O)CNC(=O)Nc2ccccc2Cl)CC1 11.1%
CCOc1ccc(CCNC(=O)c2ccc3[nH]ccc3c2)cc1OCC 20.9%

Potency, active:
CC(C)(C)OC(=O)NCCOCCOCCOc1ccc(-n2ncc3c2CCCC3NC(=O)c2ccccn2)cc1 (stereo not drawn) 18.7 µM
CCOc1ccc(CCNC(=O)c2cc3ccccc3n2Cc2ccc(Cl)c(F)c2)cc1OCC 0.332 µM
O=C(NCCc1ccc(OCC(F)(F)F)c(OCC(F)(F)F)c1)c1cc2sccc2n1Cc1ccccc1 2.96 µM
CCOc1cc2c(cc1OCC)CN(C(=O)c1cc3sccc3n1Cc1ccccc1)CC2 3.32 µM
O=C(NC1CCCc2c1cnn2-c1ccc(O)cc1)c1ccccn1 (stereo not drawn) 10.5 µM
CCOc1ccc(CCNC(=O)c2cc3sccc3n2Cc2ccc(Cl)c(F)c2)cc1OCC 0.296 µM
CC(NCc1ccc2c(c1)nc(NC(=O)c1ccc(-c3cn[nH]c3)s1)n2CC(C)(C)O)C(C)(C)C (stereo not drawn) 4.69 µM
CCOc1ccc(CCNC(=O)c2cc3c(s2)CCC3)cc1OCC 11.8 µM
CCOC(=O)C1CCN(C(=O)C2(NC(=O)Nc3ccc(F)cc3F)CCCCC2)CC1 16.6 µM
CCOc1ccc(CCNC(=O)c2cc3sccc3n2C(C)C)cc1OCC 1.18 µM
O=C(NC1CCCc2c1cnn2-c1cccc(O)c1)c1ccccn1 (stereo not drawn) 4.18 µM
COc1cccc(-n2ncc3c2CCCC3NC(=O)c2ccccn2)c1 (stereo not drawn) 5.9 µM
CCOc1ccc(CCNC(=O)c2cc3sccc3n2C)cc1OCC 8.33 µM
CC1(C)CCC(c2ccc(Cl)cc2)=C(CN2CCN(c3ccc(C(=O)NS(=O)(=O)c4ccc(N[C@H](CCN5CCOCC5)CSc5ccccc5)c(S(=O)(=O)C(F)(F)F)c4)cc3)CC2)C1 3.72 µM
CCOc1ccc(CCNC(=O)c2cccc(C(=O)c3ccccc3)c2)cc1OCC 14.8 µM

Source: PubChem BioAssay AID652283 (National Center for Advancing Translational Sciences (NCATS), 2013)
